Assay outcomes: PubChem BioAssay, National Center for Advancing Translational Sciences (NCATS)
ATXN viability: viability counter-screen for ATXN expression inhibitors; S2 cells (HEK-293 line with an ATXN2-luciferase reporter) viability, CellTiter-Fluor protease fluorescence, 24 h; Potency, µM (highest dose often 56.7 µM), hits mostly cytotoxic; 400,000 compounds, 0.49% hits; AID 651635; further: nearly all actives have a fitted effect of over 40% in size
ATXN2 expr inh: reduces ATXN2 reporter expression in HEK-293 cells; AID 1745845; Potency, µM (doses to about 57 µM), for inactives: at the highest dose activity change, negative = inhibition, actives largely listed as inhibitors; 360,000 compounds, 0.72% hits; HEK-293 ATXN2-luciferase reporter, luminescence, 24 h; further: on the % scale 0 is the no-effect control and ±100 the full control effect; nearly all actives have a fitted effect of over 55% in size
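ATXN2-luciferase reporter cells (luciferase flanked by upstream and downstream ATXN2 gene portions) were treated 24 h at 37 °C with compounds at up to 57 uM. SteadyGlo luminescence gave expression; GF-AFC fluorescence gave viability.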
TGFb inhibitor: TGF-b pathway inhibition; Potency, µM (series often up to 46.1 µM), without a hit: at the top dose activity, negative = inhibition, usual class: inhibitors; 410,000 compounds, 1.2% hits; HepG2 CAGA-GFP TGF-b/SMAD3 reporter, GFP fluorescence, 18 h; TGF-beta stimulated, 500 pg/mL final; AID 588855; further: on the % scale 0 is the no-effect control and ±100 the full control effect; nearly all actives have a fitted effect of over 65% in size
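First, reporter cells (HEPG2 CAGA-GFP) rested 2 h at 37 degrees C. Next, compounds were pinned in and TGF-beta added to 500 pg/mL final. After 18 h, GFP was imaged per cell and summed per well.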
DT40 TDP1 no CPT: qHTS for Inhibitors of human tyrosyl-DNA phosphodiesterase 1 (TDP1): qHTS in cells in absence of CPT; DT40 Tdp1-/- hTDP1 cells, no CPT, ATP luminescence, 48 h; Potency, µM (series often up to 46.2 µM), for inactives: at the top dose activity change, negative = growth inhibition, usual class: inhibitors; 420,000 compounds, 15% hits; AID 686978, 2013; further: on the % scale 0 is the no-effect control and ±100 the full control effect; nearly all actives have a fitted effect of over 55% in size
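Chicken DT40 Tdp1-/- cells complemented with human TDP1, screened without camptothecin (DMSO vehicle only), 400 cells/well. Compounds pin-transferred, cells incubated at 37 °C for at least 48 hr. Growth read as ATP-dependent luminescence (CellTiter-Glo, 30 min at RT).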
DT40 TDP1 CPT: DT40-hTDP1 cell growth loss with CPT. chicken DT40 Tdp1-/-;hTDP1 cells + 20 nM CPT, ATP luminescence, 48 h. Potency, µM (series often up to 46.2 µM), for the others: at the highest dose activity change, negative = growth inhibition, most hits filed as inhibitors. 420,000 compounds, 12% hits; further: on the % scale 0 is the no-effect control and ±100 the full control effect; nearly all actives have a fitted effect of over 55% in size
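Chicken DT40 Tdp1-/- cells stably complemented with human TDP1 were seeded at 400 cells/well in medium containing 20 nM camptothecin, exposed to pin-transferred compounds, and grown at 37 °C for at least 48 hr. Viability was read as ATP luminescence.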
HepG2 tox: counter-screen for TGF-b inhibitors: cytotoxicity in HepG2 cells. Potency, µM (highest dose often 46.1 µM), without a hit: at the top dose activity change, negative = cytotoxicity, most hits filed as cytotoxic. 410,000 compounds, 0.76% hits. HepG2 CAGA-GFP viability, ATP luminescence, 18 h. AID 588856
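CellTiter-Glo luminescence gave cytotoxicity after 18 hours at 37 degrees C. The cells were HepG2 CAGA-GFP in 1% FBS DMEM, stimulated with 500 pg/mL TGF-beta after compound addition. %Activity was normalised to no-cell wells (complete cell-killing) and DMSO (no toxicity), and curves were fitted and classified.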
An asterisk follows results filed as active; i = inactive; ? = inconclusive; . = no result shown; [ ] = remark or other dose. In the library only some 17% were active in any assay of this set; here they are far more common. The call rests on the fitted dose curve; in most records, active means well fitted curve in the direction sought with a large enough effect; inconclusive means small, poorly fitted or top-dose-only effect, or another doubt; inactive means no such curve, though single readings can be large; an effect the other way counts as inactive or inconclusive. Potency means the concentration at half of the fitted maximal effect.

SMILES | ATXN viability | ATXN2 expr inh | TGFb inhibitor | DT40 TDP1 no CPT | DT40 TDP1 CPT | HepG2 tox
O=C(Nc1cccc(Cl)c1Cl)c1cc(S(=O)(=O)NCc2ccc3c(c2)OCO3)ccc1F | i | -20% | ? | -1% | 5% | -59%
O=C1c2cccc3cc([N+](=O)[O-])cc(c23)C(=O)N1/N=C/c1ccc(O)cc1O | i | -32% | -5% | 16µM* | ? | 1%
CCn1c(CNc2ccc(F)cc2)nnc1SCCN1CCCCC1 | i | -4% | 2% | -16% | 5% | -10%
Cc1ccc(S(=O)(=O)N(CCCN2CCCC2=O)Cc2cc3c(C)ccc(C)c3[nH]c2=O)cc1 | i | -9% | -19% | 23µM* | 18µM* | -21%
COc1ccc(CCn2c(=N)c(C(=O)NCC3CCCO3)cc3c(=O)n4ccccc4nc32)cc1 (stereo not given) | . | . | 5% | 8.2µM* | 5.8µM* | -3%
O=C(Nc1cnccn1)C1c2ccccc2Oc2ccccc21 | i | -7% | 11% | -1% | -7% | 0%
N#Cc1ccc(CN2C(=O)NC3(CCCCCC3)C2=O)cc1 | i | 1% | -7% | -16% | 0% | -33%
COCc1nc2ccccc2n1CCCOc1ccccc1 | i | 32% | -3% | 26µM* | 23µM* | -1%
Cc1ccc(-n2nc(C(=O)N(C)Cc3ccccc3)c3c4ccccc4n(C)c3c2=O)cc1 | i | 12% | ? | 9.2µM* | 23µM* | -27%
O=C(Nc1ccc(N2CCOCC2)cc1N1CCOCC1)c1ccc(F)cc1 | i | -17% | 0% | -29% | -26% | -1%
COc1c(C)cccc1C(=O)Nc1ccc(OCC(=O)N2CCOCC2)cc1C | ? | 1% | -10% | 1% | 0% | 5%
Cc1cccc(C(=O)NC2CCN(C(=O)NCc3ccccc3)CC2)c1 | i | 6% | -13% | -16% | -11% | 0%
C[C@@H]1CN([C@H](C)CO)C(=O)c2c(c3ccccc3n2C)-c2ccccc2CO[C@@H]1CN(C)S(=O)(=O)c1cccs1 | ? | -7% | ? | 21µM* | ? | -20%
CCc1ccc(C(=O)N2CCC(c3nc(-c4ccc(S(=O)(=O)N5CCCC5)cc4)no3)CC2)cc1 | . | . | ? | 21µM* | ? | -9%
COc1ccc(NC(=O)CN(c2ccccc2F)S(=O)(=O)c2ccc(C)cc2)cc1 | i | -12% | -3% | ? | -6% | -16%
CCC1CCCCN1CCCNC(=O)Cn1c(=O)c2cccn2c2cccnc21 (stereo not given) | i | -7% | 4% | -1% | -6% | 9%
CCCNC(=O)C1(C)CCCN(C(=O)c2ccc(OC(F)F)cc2)C1 (stereo not given) | i | 14% | -2% | 3% | 3% | 3%
CCc1ccc2ncc(C(=O)c3ccc(C)c(C)c3)c(N3CCC(C(N)=O)CC3)c2c1 | ? | -22% | ? | 21µM* | 23µM* | -35%
CN(C)CCNc1ccc(CO)c2sc3ccc(O)cc3c(=O)c12 | 19µM* | 2.7µM* | 14µM* | 0.15µM* | 0.026µM* | -24%
O=C(NC1CCCCC1)C(=S)N1CCCC1 | i | -5%[2.22 µM] | -2% | 3% | -10% | 1%
Cc1ccc(/C=C2\SC(=S)N(CCC(=O)Nc3cccnc3)C2=O)cc1 | i | -6% | -35% | -27% | -15% | -20%
CCCCOc1ccc(C(=O)N2CCC(c3nc4ccccc4o3)CC2)cc1 | . | . | -6% | 13µM* | ? | -4%
Cc1ccc(Cn2cc(CCC(=O)O)c3ccccc32)cc1 | i | 2% | -13% | 12% | -7% | -30%
Cc1ccc(S(=O)(=O)N2CCOCC2)cc1NC(=O)COC(=O)c1cnc(Cl)c(Cl)c1 | i | -10% | ? | -12% | -8% | 0%
